44 sequences from publication PMC7819943, “Rice protein-binding microarrays: a tool to detect cis-acting elements near promoter regions in rice” can be followed below.

In all, about 35,000 sequences were measured (“fluorescence intensity (a.u.)”: median about 10,000, highest 2% from about 52,000 on). Only a selection was taken, and the highest values are over-represented in it overall.

The target in this assay is T1, OsWOX13 (Oryza sativa, UniProt Q5QMM3 1-267).
T1 sequence: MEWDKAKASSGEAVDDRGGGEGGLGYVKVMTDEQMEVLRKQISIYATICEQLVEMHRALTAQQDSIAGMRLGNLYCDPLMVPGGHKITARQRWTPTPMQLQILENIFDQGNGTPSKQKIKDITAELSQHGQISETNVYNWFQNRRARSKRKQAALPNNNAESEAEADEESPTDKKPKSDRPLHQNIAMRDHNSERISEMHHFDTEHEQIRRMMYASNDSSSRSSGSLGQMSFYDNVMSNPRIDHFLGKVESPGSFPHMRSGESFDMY
The assay is described as follows: protein-binding microarray (RPBM); PBS, 2% BSA, 51.3 ng/ul salmon testes DNA, 50 uM zinc acetate, 200 nM TF, 25 C, 1 h; high values mean tight binding. The settings on record: protein: recombinant; tags: N-terminal polyhistidine and DsRed monomer fusion (pET32a); label: CyDye5-dUTP incorporated in the synthesized complementary strand; 3' TTTTT single-stranded linker to array surface; dsDNA, one strand shown. In outline:
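The binding signal is fluorescence intensity per feature, in arbitrary units, read on an Axon 4000B scanner. Polyhistidine- and DsRed-tagged transcription factors (N-terminal fusions) from E. coli BL21-CodonPlus were purified on Ni–NTA and applied at 200 nM for 1 h at 25 °C to a double-stranded, BSA-blocked custom Agilent array in buffer with 50 µM zinc acetate.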
For “AGTAGATTTTGACATGCTGTGTGTTAACAATGGGAGTAGACGGAGTCACCTAGTGCAG”, the binding signal is 3550 fluorescence intensity (a.u.).
As for “GTGATTACATTGATAATAATTGATTGAATCAGTTTGTTCTCGGAGTCACCTAGTGCAG”, the binding signal was 62600 fluorescence intensity (a.u.).
Consider “AAATAAATTAATATAACTTATAAAGCAGCTTTTGTATAATCGGAGTCACCTAGTGCAG”, for which the binding signal was 13600 fluorescence intensity (a.u.).
For “GTTGATTTAATTATGGTTAACCTCTCACAGTAATCCGGGTCGGAGTCACCTAGTGCAG” the value was 64800 fluorescence intensity (a.u.); for “AGTCAGATGCTCATAATTGAAAGAAATGCTAGGGCCTGAACGGAGTCACCTAGTGCAG”, 15200 fluorescence intensity (a.u.).
For “GTGCTCTAATTATTTGTATCTTACAGATAGATGACAGAGCCGGAGTCACCTAGTGCAG” the value was 19100 fluorescence intensity (a.u.); for “AAATGATTGAATCCTAGAAACTCTGACCTATACAAGTGGTCGGAGTCACCTAGTGCAG”, 60500 fluorescence intensity (a.u.).
As for “AACACAGGCTGATGAATGATGATTGAATGAACAGAGACAACGGAGTCACCTAGTGCAG”, the figure is 22900 fluorescence intensity (a.u.).
Regarding “AAAATCAAGATTGATGTGGTTTCACCCCAACACAAGAAAACGGAGTCACCTAGTGCAG”, the binding signal is 8050 fluorescence intensity (a.u.).
Take “CCATTGATTATAATTAAAGACTGTTAGGCAATTGACACAACGGAGTCACCTAGTGCAG”: the binding signal is 54000 fluorescence intensity (a.u.).
Turning to “AAGTGATTGCCCTGGCTCAGAGTTGAGTAAACAATCAGGCCGGAGTCACCTAGTGCAG”, the binding signal was 19900 fluorescence intensity (a.u.).
For “TTGATTGGGAGGAAGCCAAGAAGAAGTCAAGAACTGCCCACGGAGTCACCTAGTGCAG” the value was 31900 fluorescence intensity (a.u.); for “TGTGTGTGTTTTAATTAATTAACATTTATATAAATATGAACGGAGTCACCTAGTGCAG”, 14100 fluorescence intensity (a.u.); for “CATCCTCATTAACGGCAGATTAATACTATTTAGTCCATCTCGGAGTCACCTAGTGCAG”, 3220 fluorescence intensity (a.u.).
In the case of “AAATTAAATTTTATTTGTTGAAAATAATATCATTGGATTGCGGAGTCACCTAGTGCAG”, the binding signal was 6020 fluorescence intensity (a.u.).
As for “GCTGATTGCCATTGATTCATATTCATTGTGTGCCATCTGGCGGAGTCACCTAGTGCAG”, the figure is 58800 fluorescence intensity (a.u.); as for “TTTGATTAATTCAGTGCTTCCTTCCCGTTACATTACACTGCGGAGTCACCTAGTGCAG”, 54000 fluorescence intensity (a.u.); as for “GTAAATTGATTTGTATATGGCCATTTCCAACCCAAAACACCGGAGTCACCTAGTGCAG”, 56300 fluorescence intensity (a.u.).
In the case of “CACACTATTAATCATTTTGATTTTGGTATACTGCACTTTTCGGAGTCACCTAGTGCAG”, the binding signal was 6110 fluorescence intensity (a.u.).
As for “CATTCATATTGATGTTAATAAATTAATATAGATATATATGCGGAGTCACCTAGTGCAG”, the binding signal is 3590 fluorescence intensity (a.u.).
As for “CCTAATTGCACCATGATTTGATAATGTTGTGCTACAGTAACGGAGTCACCTAGTGCAG”, the figure is 42600 fluorescence intensity (a.u.); as for “TGTCCACTGAAATTGATTGGAGATCGATGTGATGGTCAAGCGGAGTCACCTAGTGCAG”, 40200 fluorescence intensity (a.u.); as for “TCCTTTATTATCTGTAATTGTAAAATCTTCAGATGAACACCGGAGTCACCTAGTGCAG”, 6210 fluorescence intensity (a.u.).
For “TAAATAAATGATTGGGCTTGTTAATGGGCTTCCTCTTCCTCGGAGTCACCTAGTGCAG” the value was 41900 fluorescence intensity (a.u.); for “TATCATCAATCCGCTAATTAACTGACAACGCATATTGGAGCGGAGTCACCTAGTGCAG”, 29400 fluorescence intensity (a.u.); for “GAAAATTATGTACATCCTCCGCTTAAAGATGACTATGAATCGGAGTCACCTAGTGCAG”, 4540 fluorescence intensity (a.u.).
Consider “AGACTATTTACAAAACTAATTACATAAATGAAAGCTAACTCGGAGTCACCTAGTGCAG”, for which the binding signal was 5260 fluorescence intensity (a.u.).
Take “AATAATTTTCTTTTGTCACACTGTTTCTTCTCTAATCTATCGGAGTCACCTAGTGCAG”: the binding signal is 5890 fluorescence intensity (a.u.).
For “TAGCTTAATTTGATTTCTATTTAAGACCTTGACATTAACGCGGAGTCACCTAGTGCAG” the value was 24400 fluorescence intensity (a.u.); for “AGATGGGAATCATTATCAATCTATCATCCTAAATATAAACCGGAGTCACCTAGTGCAG”, 4070 fluorescence intensity (a.u.).
Consider “ATTATTGAACGAATGATTATCGTAGATTATACATCTAGCCCGGAGTCACCTAGTGCAG”, for which the binding signal was 28400 fluorescence intensity (a.u.).
Regarding “CCTAATTAAGTGGATTTTAGTTTTATATATTATTTAACTTCGGAGTCACCTAGTGCAG”, the binding signal was 25700 fluorescence intensity (a.u.).
Turning to “GGCAGCAAGACCAATTTTAATTGAAGACCACGGAAGGAGCCGGAGTCACCTAGTGCAG”, the binding signal is 3450 fluorescence intensity (a.u.).
As for “CAGGTGTGATTGAAGTGATGTACTCAACTTACACCCGGGCCGGAGTCACCTAGTGCAG”, the figure is 54400 fluorescence intensity (a.u.); as for “CAAACAGTCAATTAGGCCTAAACAAGTTGCTACGAGCTAGCGGAGTCACCTAGTGCAG”, 33200 fluorescence intensity (a.u.); as for “TAGATAGATAGAAGATAATAGAAGATAGATAATAGAAGATCGGAGTCACCTAGTGCAG”, 10200 fluorescence intensity (a.u.).
For “TCCAGTCCAATCAGCCCACCATAATTTGGGCCGGAATAAGCGGAGTCACCTAGTGCAG”, the binding signal was 17600 fluorescence intensity (a.u.).
As for “AAATAACAAATTTGACTGTGAATATACGTATACTAGTTAGCGGAGTCACCTAGTGCAG”, the figure is 19300 fluorescence intensity (a.u.); as for “TACTATCAACTCTGTTAAAATTGAAGAATTTTGACTAAAACGGAGTCACCTAGTGCAG”, 3310 fluorescence intensity (a.u.).
For “AGATTAATTAGGCTTAATAGATTCGTCTACGTTTAATACTCGGAGTCACCTAGTGCAG” the value was 20900 fluorescence intensity (a.u.).
On to “TCTGACCATTATTAATTTCTAGCAACTAGCAATTTTGTGCCGGAGTCACCTAGTGCAG”, for which the binding signal was 6120 fluorescence intensity (a.u.).
As for “AATTGACGTAATTTCAGGTCGTATTTGTGGTGCAACAACCCGGAGTCACCTAGTGCAG”, the figure is 16600 fluorescence intensity (a.u.); as for “AATAGATAGATTGATACCACCACTTAACTATACTAATGCTCGGAGTCACCTAGTGCAG”, 63700 fluorescence intensity (a.u.).
As for “CCAAATGATTAATTTGGAGGACTTATTTGGACGTTTTGAACGGAGTCACCTAGTGCAG”, the figure is 42300 fluorescence intensity (a.u.).
